The values that follow come from PubChem BioAssay.

Each structure is given as a SMILES string. Inconclusive results are not listed. A number with no mark means an inactive call. Active and inactive are the calls of the source.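 The calls were made as follows: active = viability at or below 27.92% in each of two runs, the all-compound median minus 4 SD; inconclusive = no clear call, values can overlap the other calls; inactive = the rest.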

A short description of the assay: viability of PTEN-null HCT116 cells – cell-based, HCT116 clonal line, CellTiter-Glo, pilot screen (AID 824).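 Also: 0% = 20 µM Hyamine control and 100% = vehicle cell control.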 Particulars: HCT116 PTEN-deleted viability, 60 h, at 10 µM, active compounds read low. (In general: ATP-based viability assays read luminescence as a measure of living cells.)
For `O=C(CSc1ccc2nnc(-c3ccc(F)cc3)n2n1)N1CCOCC1`, the viability is 96.6%. The same measure for `COC(=O)CN1C(=O)COc2ccc(Cl)cc21`: 94%. The same measure for `CCOC(=O)C1CCCN(C(=O)Cn2sc3nc(C)cc(C)c3c2=O)C1` (stereo not given): 12.6% (active).

`O=C(NCc1cccs1)c1cnc2sccn2c1=O`: the viability was 89.9%. The same measure for `COC(=O)c1cn(NC(=O)c2ccncc2)c(=O)c2ccccc12`: 94.9%; for `Cc1ccccc1C(=O)Nc1ccccc1`: 85.4%; for `CC(Oc1ccccc1F)C(=O)NCCN1CCCCC1` (stereo not given): 93.6%. With `O=C(Cn1cc2c(n1)CCCCC2)NC1CCCCCC1`, the viability was 89%. The same measure for `COc1ccccc1OCCC(=O)OCC(=O)NC(=O)NC(C)(C)C`: 84.3%. The same measure for `COc1ccc(OC)c(NC(=O)C2CCCN2C(=O)C2CCC(C)CC2)c1` (stereo not given): 91.6%.

Regarding `Cc1ccc2oc(=O)c3cnn(CC(=O)NC4CCCCC4C)c3c2c1` (stereo not given), the viability was 84.1%. The same measure for `O=C(Nc1nc(-c2ccccn2)cs1)C1COc2ccccc2O1` (stereo not given): 11.5% (active); for `O=C(Nc1ccc(Cl)cc1)C1CC2CCCC(C1)C2=O` (stereo not given): 99.2%.

For the compound `O=C(NCc1ccc2c(c1)OCO2)c1cnc2n(c1=O)CCS2`, the viability was 98%.

Regarding `CC(C)(Oc1ccc(-c2ccco2)cc1)C(=O)O`, the viability was 96.8%.

As to `Cc1cc(S(=O)(=O)N2CCN(Cc3ccccc3)CC2)c(C)s1`, the viability is 81.1%. The same measure for `c1ccc(CSc2nnc(-c3ccncc3)o2)cc1`: 96.3%; for `CC(=O)c1cccc(NC(=O)c2cnn3ccccc23)c1`: 84.4%; for `CCOCCCNC(=O)Cn1cc2c(n1)CCCC2`: 98.8%.

With `Cc1nn(-c2ccccc2)c2sc(C(=O)n3cccn3)cc12`, the viability was 92.4%.

As to `COc1ccccc1N1C(=O)N(C(C)=O)C2C1Nc1ccccc1N2C` (stereo not given), the viability is 86.5%. The same measure for `COCCOC(=O)C1=C(C)NC2=C(C(=O)CC(C)(C)C2)C1c1ccc2c(c1)OCO2` (stereo not given): 87.4%.

With `CC(C)NS(=O)(=O)c1ccc(NC(=O)c2cccnc2)cc1`, the viability was 97.1%.

Regarding `CCCCCn1c(NCc2ccco2)nc2ccccc21`, the viability is 72.9%. As for `O=C(Cn1cnc2c(cnn2-c2ccccc2)c1=O)NC1CCCC1`, the viability is 95.8%. For the compound `Nc1cc(-c2cccc(F)c2)nn1S(=O)(=O)c1cccc2nsnc12`, the viability was 65.7%. The result for `COc1ccc(C/C(O)=C(\C#N)c2nc3ccccc3[nH]2)cc1OC` reads 87.7%; that for `O=C(NCCN1C(=O)C2C3C=CC(C3)C2C1=O)Nc1cccnc1` (stereo not given), 99.7%; that for `CN(C)C(=O)c1nnc(Cc2ccc(Cl)cc2)o1`, 108%.

Take `C=CCOC(=O)C1CC=CCC1C(=O)Oc1ccc(F)cc1F` (stereo not given): the viability was 94%. The result for `Cc1nnc(SCC(=O)N2CCOCC2)n1C` reads 101%; that for `Cc1cc(NCc2ccc3c(c2)OCO3)n2nc(C)nc2n1`, 87.5%; that for `Cc1ccc(-c2nn3c(C)nnc3s2)cc1NC(=O)c1ccco1`, 103%. The result for `CN1CCCN(Cc2ccccc2C(F)(F)F)CC1` reads 98.1%; that for `CCOc1ccccc1N1CCN(C(=O)c2cc(C)oc2C)CC1`, 93.9%; that for `CC(CCc1ccco1)NC(=O)Cn1nc(Cc2ccncc2)c2ccccc2c1=O` (stereo not given), 92.7%.

With `CNC(=O)c1ccsc1NC(=O)c1ccc(Cl)s1`, the viability is 85.6%. The same measure for `O=C(O)c1ccc(CSc2nnc(-c3ccco3)o2)cc1`: 96.6%; for `CCN1C(=O)CSc2ccc(C(=O)OC)cc21`: 90.3%; for `CCOc1ccc(Oc2nc(NCC(C)C)nc(OC)n2)nn1`: 91.5%.

In general, viability refers to a read-out of living cells in per cent, often relative to untreated cells.
